Compound activity: PubChem, National Center for Advancing Translational Sciences (NCATS)
hERG WT inh: blocks the wildtype human KCNH2 potassium channel; Q12809; U2OS, BacMam KCNH2, thallium flux FluxOr; active compounds read low; activity change, % at 1.84 µM; hit rate 0.37% among 340,000; AID 720551;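 active means maximum activity change below -70%; inconclusive means maximum activity change between -70% and -50%; inactive means maximum activity change above -50%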; further: on the % scale 0 is the no-effect control and ±100 the full control effect
Target sequence (Q12809 whole entry, looked up): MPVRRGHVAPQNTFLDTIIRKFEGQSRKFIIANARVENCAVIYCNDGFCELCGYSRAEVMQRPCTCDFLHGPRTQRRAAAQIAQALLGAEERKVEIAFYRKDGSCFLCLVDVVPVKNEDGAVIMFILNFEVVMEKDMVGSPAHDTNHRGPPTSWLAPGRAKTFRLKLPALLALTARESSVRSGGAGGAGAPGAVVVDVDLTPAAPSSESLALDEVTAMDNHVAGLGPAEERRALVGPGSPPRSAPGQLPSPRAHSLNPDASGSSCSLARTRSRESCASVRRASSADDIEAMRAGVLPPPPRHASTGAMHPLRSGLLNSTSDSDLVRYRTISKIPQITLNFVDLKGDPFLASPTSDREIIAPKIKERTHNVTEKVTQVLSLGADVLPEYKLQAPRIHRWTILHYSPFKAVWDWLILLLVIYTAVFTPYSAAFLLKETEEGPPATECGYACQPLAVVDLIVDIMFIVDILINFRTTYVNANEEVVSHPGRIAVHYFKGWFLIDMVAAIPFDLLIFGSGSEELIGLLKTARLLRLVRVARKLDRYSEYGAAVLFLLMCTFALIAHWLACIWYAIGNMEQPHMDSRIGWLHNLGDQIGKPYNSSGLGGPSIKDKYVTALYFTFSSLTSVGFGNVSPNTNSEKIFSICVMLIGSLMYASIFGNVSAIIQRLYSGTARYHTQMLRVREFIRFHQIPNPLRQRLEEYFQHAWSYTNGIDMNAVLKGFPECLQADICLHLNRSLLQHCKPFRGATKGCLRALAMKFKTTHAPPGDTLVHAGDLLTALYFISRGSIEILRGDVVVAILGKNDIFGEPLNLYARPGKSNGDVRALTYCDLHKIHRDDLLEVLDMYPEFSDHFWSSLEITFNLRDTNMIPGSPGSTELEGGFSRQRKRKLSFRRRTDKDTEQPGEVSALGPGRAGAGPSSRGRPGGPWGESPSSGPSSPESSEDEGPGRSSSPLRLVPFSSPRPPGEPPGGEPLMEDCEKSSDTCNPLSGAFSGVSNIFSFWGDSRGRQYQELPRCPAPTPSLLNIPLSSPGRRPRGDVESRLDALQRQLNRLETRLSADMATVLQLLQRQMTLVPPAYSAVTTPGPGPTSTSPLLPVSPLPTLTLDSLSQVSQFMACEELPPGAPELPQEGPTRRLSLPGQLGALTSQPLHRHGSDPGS
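U2OS cells were transduced with wild-type KCNH2 virus (2.03 x 10^8 / mL) for 4 h at room temperature, then cultured overnight at 37 C. Thallium flux was read with FluxOr dye. Rate constants were normalized to DMSO controls.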
TRPML1 inh: blocks the human TRPML1 channel | Q9GZU1 | TRPML1-inducible cells, Ca2+ dye fluorescence, FDSS; active compounds read low; inhibition of EC80 agonist-evoked calcium signal | activity change, negative = inhibition, % (test concentration not listed) | hit rate 0.02% among 390,000 | AID 624415; in the data active means activity change below about -50%; inconclusive means between about -30% and that limit;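 further: stimulus is agonist 54-4 at its EC80 concentration; on the % scale 0 is the no-effect control and ±100 the full control effect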
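Calcium fluorescence in TRPML1-DL cells induced overnight with Tet: a 110 s read after compound pin addition, then a 110 s antagonist read after challenge with 54-4 at 4 uM final (EC80).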
TRPML1 agonist: human mucolipin-1 channel agonism | hit rate 0.12% among 410,000 | Q9GZU1 | TRPML1-expressing cells, Ca2+ dye fluorescence, FDSS | AID 624414 | activation, % (concentration not given with the values); in the data active means activation above about 50%; inconclusive means mostly about 30% to 49%; further: 0% is about no effect
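Calcium fluorescence on an FDSS kinetic reader gave the read-out. Tet-induced TRPML1-DL cells were plated overnight, dye-loaded (Ca8 with quencher, 45-90 min, room temperature, dark), then read 110 s after compound addition, and again 110 s after 4uM final 54-4 (EC80).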
KCNH2 3.1 block: inhibitors of human KCNH2 3.1 potassium channel isoform; activity change, % (tested at about 1.8 µM); U2OS KCNH2 3.1, thallium flux FluxOr; active compounds read low; hit rate 0.95% among 340,000;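 active means maximum activity change below -70%; inconclusive means maximum activity change from -70% to -50%; inactive means maximum activity change above -50%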;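 further: thallium influx rate constant from kinetic fluorescence after stimulation buffer; on the % scale 0 is the no-effect control and ±100 the full control effect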
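Steps: virus added to U2OS suspension (4 h, RT, dark); medium with 10% FBS added, cells plated, 37 C overnight; FluxOr/Red40 loading buffer 45 min RT; stimulation buffer, 2 min kinetic read; rate constant normalized.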
TRHR PAM: allosteric enhancers of human TRH receptor | TRHR cells, fluo-8 calcium fluorescence, EC20 TRH enhancement | enhancement, % at 2 µM | hit rate 0.66% among 360,000 | AID 493056; in the data active means enhancement above about 30%; further: 0% is about no effect
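TRHR-expressing cells loaded with fluo-8 calcium dye were read kinetically (ex 480/em 530) during compound addition, then stimulated with an EC20 of TRH (10 nM final). Enhancement of the Gq-mediated intracellular calcium response was scored.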
TRHR agonist: TRH receptor (human) agonism; TRHR cells, calcium flux fluo-8, FDSS agonist mode; hit rate 0.18% among 360,000; P34981; activation, % at 2 µM; AID 493084; in the data active means activation above about 30%; further: 0% is about no effect
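TRHR-expressing cells loaded with fluo-8 calcium dye; 23 nL library compound pin-transferred, kinetic FDSS fluorescence (Ex 480/Em 530) recorded about 180 s for agonist-induced calcium release, before a 10 nM TRH EC20 addition for potentiator mode.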
The depositor's hits bear a star; i = inactive; ? = inconclusive; · = no result shown; ! = a repeat was not active. Hits are enriched below; roughly 1.7% of the tested compounds scored in any of these assays.

SMILES	hERG WT inh	TRPML1 inh	TRPML1 agonist	KCNH2 3.1 block	TRHR PAM	TRHR agonist
Cc1ccc(O)c(C(=O)c2cc(C#N)c(=O)n(Cc3ccccc3)c2)c1	0	26	3	11	-4	3
Cc1ccc(-n2c(SCC(=O)Nc3ccc4cn[nH]c4c3)nnc2-c2ccco2)cc1	-10	5	3	-112*	-1	0
Cc1ccc(C(=O)NCc2ccc3c(c2)OCO3)cc1S(=O)(=O)N1CCCCC1	-91*	16	1	-14	-9	0
NC(=Nc1ccc(Cl)cc1)c1ccccc1	-5	-5	65*	8	-19	31*
CCOc1ccc(NC(=O)CC2C(=O)OCCN2CC)cc1 (centres undefined)	·	-3	1	·	6	-4
O=C(CNC(=S)N(CCCN1CCOCC1)Cc1cccs1)NCc1ccccc1Cl	-113*	-11	0	-123*	-7	-1
COc1cc(/C=C(\C#N)C(=O)Nc2cccc(C(=O)O)c2)ccc1OCc1ccc(Cl)cc1	-92*	62	2	-12	6	-1
Cc1ccc(C(=O)N/C(=C\c2ccc(Cl)cc2)C(=O)NCCCN2CCOCC2)cc1	-141*	-6	1	-103*	2	1
CCOc1ccc(NC(=O)NCCN2CCN(c3ccccc3F)CC2)cc1	13	-25	2	-34	10	0
Cn1cc(-c2ccccc2C(N)=O)c(=O)c2cc(Cl)ccc21	3	7	-1	7	-5	0
Cc1cnc(C(=O)OCC(=O)c2ccc(C3CCCCC3)cc2)cn1	10	0	2	-24	7	-1
CCC1CC(=O)CCN1S(=O)(=O)c1ccc(C)cc1 (centres undefined)	-18	8	0	-1	·	·
Cn1nc(-c2ccccc2)c2nc3ccccc3nc21	-6	-4	12	-8	1	55*
COc1ccc(OC)c(CN2CCC(CO)(CCOc3ccccc3)CC2)c1	69	2	0	-75*	2	0
CCC(C)c1c(NS(=O)(=O)c2ccc(C)cc2)o[nH]c1=O (centres undefined)	5	-14	2	28	·	·
COc1ccc(OC)c(CN2CCN(C(=O)c3ccc(S(=O)(=O)N4CCCCCC4)cc3)CC2)c1	28	15	-1	-6	·	·
O=C(CO/N=C/c1ccc(OC(F)F)cc1)NCc1cccs1	-16	10	1	-80*	8	0
O=S(=O)(c1ccccc1)N1CCNc2ccccc21	0	2	-1	-122*	·	·
COc1ccccc1Nc1nc(N)nc(CN2CCCCC2)n1	23	-5	-1	3	2	0
CCCn1c2ccccc2c2cnn(CC(=O)NCC3CCN(Cc4ccc(F)cc4)CC3)c(=O)c21	·	-5	1	·	-3	0
CN(C(=O)COC(=O)c1cccc(F)c1)c1ccccc1	-6	19	-1	-8	16	-1
COc1ccc(-c2csc(N)n2)cc1F	-123*	10	0	-10	13	-1
COc1ccc(CC(=O)c2ccc(OC3OC(CO)C(O)C(O)C3O)cc2O)cc1 (centres undefined)	-95*	·	·	17	-9	-1
O=C(Nc1cccc(F)c1)Nc1ccc2c(c1)CCC2	5	44	0	11	5	1
O=C(Nc1ccc(Oc2ccccc2)cc1)C1CCN(c2c3c(nc4ncnn24)CCC3)CC1	-13	4	4	-98*	-3	0
SMILES	hERG WT inh	TRPML1 inh	TRPML1 agonist	KCNH2 3.1 block	TRHR PAM	TRHR agonist
COc1ccccc1-c1ccc(/C=C2/C=C(C)OC2=O)o1	0	19	2	0	6	5
C=CCOc1ccccc1CN1CCC(Cc2ccccc2)CC1	39	-19	1	-87*	0	0
CCc1c(C)nc(SC/C=C/c2ccccc2)[nH]c1=O	-3	2	2	-120*	10	0
C[C@@H]1CN([C@H](C)CO)C(=O)CCCn2nncc2CO[C@H]1CN(C)C(=O)c1cc(-c2ccccc2)on1	-3	-3	0	-97*	·	·
CCCCC(=O)NC(c1ccccc1Cl)c1ccc2cccnc2c1O (centres undefined)	-17	-5	0	-97*	-2	0
Cc1cc(C)n2c(Br)c(CSc3nc4ccccc4s3)nc2n1	6	-1	1	-78*	-4	-1
Cc1ccc(Cl)cc1N1CCN(C(=O)c2cc3ccc4cccnc4c3[nH]2)CC1	·	-4	2	·	30*	-1
Cc1ccc(/C=C2\SC(=S)N(CCCC(=O)Nc3cc(C)on3)C2=O)cc1	-10	-3	-1	-3	0	0
Cc1nnc2ccc(-c3cccc(NS(=O)(=O)c4ccccc4[N+](=O)[O-])c3)nn12	0	7	1	19	9	0
O=C(O)c1ccc(NS(=O)(=O)c2ccc3c(c2)OCCO3)cc1	0	-3	0	-4	9	1
COc1cc2c(NC3CCN(C)CC3)nc(N3CCCCC3)nc2cc1OCCCN(C)C	·	·	0	·	·	·
O=C(N[C@@H](Cc1ccccc1)C(=O)N1CCN(S(=O)(=O)c2ccccc2F)CC1)c1ccco1	-9	31	1	6	·	·
CCc1ccc(NC(=O)COC(=O)/C=C/c2ccco2)cc1	18	16	3	-121*	·	·
COc1cc(OC)c(NS(=O)(=O)c2cc(C(=O)NCCCN3CCOCC3)ccc2C)cc1Cl	14	7	-1	0	·	·
CC(C)C[C@H]1CN=C(Nc2ccccc2)N1CCc1cccc(F)c1	12	9	80*	-48	·	·
CCC(=O)c1ccc(OCC(=O)OCC(=O)N2CCCc3ccccc32)cc1	7	0	1	4	5	1
CCOC(=O)C1=C(CS(=O)(=O)c2ccccc2)NC(=O)NC1c1cc(OC)c(O)c(OC)c1 (centres undefined)	7	42	0	-2	-11	0
O=C(NCCc1ccccc1)C1CCN(S(=O)(=O)N2CCOCC2)CC1	-104*	-18	0	-3	-3	0
Cn1c2cc(B(O)O)sc2c2cnn(Cc3c(F)cccc3F)c(=O)c21	·	·	·	·	13	2
O=C(COc1ccc(Cl)cc1Cl)NCC1(N2CCOCC2)CCCCC1	33	6	0	-5	·	·
O=C(C1=C[C@H](C2CC2)C[C@H](OCCCCO)O1)N1CCOCC1	-89*	16	0	-24	-2	0
